From the supplement of paper PMC3334620
The full ranking holds about 33,000 sequences; the median of “E-score (-0.5 to 0.5)” is about -0.021, and the highest 2% start at about 0.32. The sample holds the highest values, similar sequences and a random draw of the others, so the mix is not that of the screen.

What follows are sequences tested against T1, Zap1 (UniProt P47043) (assay: PBM E-score (8-mer binding enrichment) (E-score (-0.5 to 0.5)); higher = stronger / more preferred TF binding). Conditions: protein concentration: 200 nM; construct: GST-full length.
T1 sequence: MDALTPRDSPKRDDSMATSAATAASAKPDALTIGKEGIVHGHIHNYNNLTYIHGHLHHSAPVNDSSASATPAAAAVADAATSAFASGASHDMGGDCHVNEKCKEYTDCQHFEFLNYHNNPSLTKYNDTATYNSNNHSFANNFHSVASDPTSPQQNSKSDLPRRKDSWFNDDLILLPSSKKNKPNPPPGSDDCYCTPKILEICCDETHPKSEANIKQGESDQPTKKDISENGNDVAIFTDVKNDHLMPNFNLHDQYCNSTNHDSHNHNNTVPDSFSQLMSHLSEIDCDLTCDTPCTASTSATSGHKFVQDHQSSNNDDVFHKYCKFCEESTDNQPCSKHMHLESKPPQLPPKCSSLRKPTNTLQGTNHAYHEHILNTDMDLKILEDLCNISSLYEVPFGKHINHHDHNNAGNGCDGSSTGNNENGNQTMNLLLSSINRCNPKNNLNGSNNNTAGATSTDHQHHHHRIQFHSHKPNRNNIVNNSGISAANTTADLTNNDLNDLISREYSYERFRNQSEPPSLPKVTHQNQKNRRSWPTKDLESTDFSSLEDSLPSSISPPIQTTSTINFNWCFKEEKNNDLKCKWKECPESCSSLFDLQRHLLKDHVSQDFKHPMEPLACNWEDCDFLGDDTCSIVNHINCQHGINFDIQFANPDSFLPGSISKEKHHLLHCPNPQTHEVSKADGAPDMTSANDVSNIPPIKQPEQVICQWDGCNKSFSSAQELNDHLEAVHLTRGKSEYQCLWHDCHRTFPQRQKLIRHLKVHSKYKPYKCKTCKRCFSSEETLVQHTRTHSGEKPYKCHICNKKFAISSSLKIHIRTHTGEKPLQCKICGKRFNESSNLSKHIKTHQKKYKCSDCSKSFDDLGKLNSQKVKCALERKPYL
How it was run: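 GST-tagged yeast TFs (full-length or DNA-binding domain) were made by PURExpress in vitro transcription/translation and applied at about 100-200 nM to universal all-10-mer Agilent arrays. The arrays were made double-stranded by primer extension, on fresh or once-stripped slides. Bound protein was detected with fluorescent anti-GST, and scans were normalised with masliner. Each ungapped eight-base word, pooled with its reverse complement, received an E-score (modified Wilcoxon-Mann-Whitney statistic) from the Universal PBM Analysis Suite.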

Sequence	PBM E-score
GGGGTTTA	0.126
AAACCGAA	0.114
ACAGGGTA	0.366
CATGGGAG	0.0124
TAGACTGA	-0.182
CGAGGGGC	0.0476
CAATGCAA	0.0301
CTTAGGGC	0.0876
ACAACCAA	0.267
TCACGCAA	0.0552
ACAATGGA	0.159
ACCCACAG	0.2
CTACTGTA	-0.0171
CAGATTTC	-0.097
TCACAGAA	-0.00307
CGCTATCA	-0.078
ATAGGTTG	0.16
AGACGGGC	-0.112
AACCATGA	0.357
CCTATAGC	-0.0148
GTTACAAA	0.343
ACCTTGGA	0.195
TAGTTACA	0.158
ATAGAAGC	-0.0622
ATGGAGCC	-0.222

Sequence	PBM E-score
GGAGGGAA	-0.213
GGTTACAC	0.403
ATGTAACC	0.395
ATTTGTCC	-0.0674
GCGAACCC	0.00303
CAACCCTG	0.419
CGGGTGAC	0.167
GTCGCGAC	0.357
CTAGTTCA	-0.00273
ACTGAATC	-0.0382
ACGAAGGA	-0.166
GCCCTAAC	0.111
CGTGGTTA	0.348
GGTTTACA	0.17
TACCTACA	0.137
GGGAAAAC	-0.241
CACTAGCA	-0.00655
GAGCAACC	0.0661
ACCTACTA	0.113
AAAACCCC	0.276
GTAACCCA	0.468
GCGTCGCC	-0.162
ACCGCGAA	0.359
ATTTGCGA	0.0692
GAGTAGGA	-0.289

Sequence	PBM E-score
ACCCTGAC	0.335
ACCCCTAC	0.293
AGGTTATA	0.469
CTGACCCA	-0.11
AGTCAGGC	-0.101
CCACAAAC	0.147
CATAACCG	0.395
GGTTACCA	0.468
ACCCTCAC	0.251
CCGTTATA	0.103
ACCCTAAA	0.416
CAGTAACC	0.44
CGAGGTCC	0.0996
CCTCAATA	0.0804
ACCCCGAA	0.384
AGGTTAGG	0.348
AAACCCAA	0.312
CCAGAACA	-0.00016
TACCGTGA	0.247
GCGTCCCC	-0.249
CAAGGGTC	0.355
ACGGGTTC	0.0245
CGCCAATC	-0.11
GGTCATTA	0.321
ATACCTTA	0.184

Sequence	PBM E-score
AGCAAAAG	-0.146
CGAGCGAA	-0.162
ATGCTAGG	-0.159
CGTCACAA	-0.0229
TCCATTAA	0.13
ACAAGCCG	-0.223
ACGGTTAA	0.258
GCCACAAC	0.212
ACAACCTG	0.23
GTGGGTGA	0.0723
GATACTGC	-0.126
ACTGCTAG	-0.269
AGGGGTCG	0.0682
TCACCAGA	0.015
TAACCGGA	0.364
AATCCTTG	0.0209
CCACATCG	0.0835
CAAATAAC	0.322
AAAACCGA	0.0886
GGGTCACA	0.398
CTACCCTA	0.291
CAAATTCC	-0.00509
ACACCCTG	0.21
GTATGATA	0.14
ACAGAACC	0.0979

Sequence	PBM E-score
AACCCCCA	-0.0716
ATAGGTTC	0.138
CGATGGCG	-0.284
GATAACCA	0.426
CTACCCTC	0.35
AACCTCAA	0.263
CGGTGACC	0.327
CGACCCTA	0.328
ACAACTAT	0.204
CTTATAAC	0.302
GGAACCTA	0.146
AGAGAAAC	-0.0339
AAAGGGAA	-0.0936
ACTATGGC	-0.0314
ACCTCAAG	0.251
GCCATATA	0.0242
GCGGTAAC	0.32
CGGGGCTA	-0.15
ACCTAGGA	0.159
CAAGGTAG	0.303
ACGTACCG	-0.111
TAAAGGAA	0.00829
AAGTACCA	0.211
AGTGGCTC	-0.175
GCCAGAAC	-0.226

Sequence	PBM E-score
GTGAATTA	0.206
CAGGGTCC	0.14
CATACCCA	0.221
AGGTACCT	0.443
GTTCTTAA	0.0134
AGTTAACA	0.117
GTTGGCCA	-0.015
ATTGACTC	0.049
AGGTATAA	0.317
TGTTAAAA	0.0204
CTCTACGA	-0.0991
GGTAATAC	0.248
CCACAAGA	0.0787
CCCCCTCG	-0.135
CGGTAACA	0.253
ACAGAAAG	0.11
AGCCCTAG	-0.14
CCTGGTTA	0.306
GGGCTTAA	-0.0211
ACGTTGGG	-0.01
AAAGGGCA	-0.0435
AATAAGGA	-0.00733
CAGCAAGC	-0.389
CAAAAACC	0.302
CAGCAGAA	-0.0338

Sequence	PBM E-score
AGTTACGA	0.226
AAAGTGTG	0.071
CCAGGTAA	0.041
AATGGGCG	-0.204
AGGGTTAA	0.461
TAAGCGCA	-0.0722
ACTAGCCG	-0.177
AGGTTATG	0.475
ACCTGTTG	0.265
GAAGGGTA	0.421
AACCCTTA	0.457
TAAGGTCA	0.341
CGGGTAAC	0.351
TTTCAAAA	0.321
AGAGCGAA	-0.124
CTTGTTGA	0.124
GACCTATA	0.295
CGACTGGA	-0.193
AATCAGCA	-0.0933
GCCTACTA	-0.0183
ATTCGACC	0.0544
CTGGCCGA	-0.318
CCGCGCGA	0.124
GAAGGGGA	-0.0649
GAAAGGTC	0.294

Sequence	PBM E-score
AGGGGTGA	0.219
CAACCCCG	0.211
GACCAGTA	0.0618
GGCATGTA	-0.0887
GCTGGTTA	0.329
ACGTAACT	0.0456
AAAGTAGT	0.0501
GCATGACC	0.234
AATTCCGT	-0.0101
ATCTAGGC	-0.197
ATGGTAGA	-0.00844
GACTAGAC	-0.101
CACCTCTC	-0.242
CCCCTGAC	0.113
CTAGCGAA	-0.221
TAACCTTA	0.39
CGTTATAA	0.247
AAACCTTA	0.288
AAGAGCAG	-0.247
GCTTACCA	0.0792
ATAACCGG	0.387
AAGGGAAC	0.0495
AAACTTCT	0.0376
GCTGGTGA	0.0777
AGGGACTA	-0.104

Sequence	PBM E-score
ACGTCTGC	-0.272
AAAGGTCT	0.238
CTAGGTAC	0.115
ACCCTCCG	0.228
AACCTCTC	0.349
AGGGTGAG	-0.118
GTACCGCA	0.383
ATGGTAAA	0.0888
TAGAGTCA	-0.166
CAAGTGCG	-0.0607
GTAGCACA	0.017
AGGTTGCC	0.088
ACCTTTAG	0.348
AAACGGAA	0.127
GACAGCGA	-0.275
ACCCTATA	0.354
AACCCCAA	0.377
ACCCAAAG	0.271
TCGGGTAA	0.24
AGCCTTTA	0.132
ACTACCAT	0.269
ACGGTTGG	-0.0119
CGCAACCA	0.283
AGTACCCA	0.289
GGGTAAAA	0.306

Sequence	PBM E-score
ATCTTATG	-0.00019
TACAGCCA	-0.0777
ACCCTCGT	0.358
CCCAATTC	0.157
CATAACAA	0.179
AAGCCTGT	-0.128
TAGTTAAA	0.234
AGTGATGA	-0.0675
GACGCGAA	-0.12
CTCCACGC	-0.241
CACGATCC	0.141
CACCCCTA	0.0983
AGGTCACC	0.37
CAGCTGTA	-0.203
ACCATAAG	0.0852
ACGGTTAC	0.411
ATCCTGAG	-0.0542
ATATATAA	0.249
GAGGGTCA	0.397
ATCAGGGC	-0.249
AACCTTCG	0.305
AACCATAC	0.159
ACCTTAAT	0.302
ATCCCCTA	0.0194
AACAGGGA	0.044

Sequence	PBM E-score
ACCACAAG	0.259
AAGGGTCT	0.136
ATGTCATA	-0.0263
CACCCCTG	-0.0914
TGGGTCAA	0.0925
CCCTTAAG	0.335
CCGGGTTC	0.247
ACCTTAAA	0.247
GATTCTTA	0.177
AACTACCA	0.179
AACCCTGG	0.392
TACCCCCA	0.054
ACCCACAC	0.225
CTAGGTTA	0.42
GCTTTGAC	0.0804
AAAACCCA	0.258
AATGTCGT	-0.0154
CGTGAAGC	-0.326
CAGGCGAC	-0.117
CAAGTGTC	-0.0245
ATACCCTA	0.459
CTCTGCAG	-0.126
ACCCGTCT	-0.0166
CCTCTGTC	0.0337
TGGTCACA	0.231

Sequence	PBM E-score
AGTCTGAT	-0.0553
AAGGGCGC	0.0237
AAGTTACG	0.17
CCTCTTGA	0.148
TCCTACCA	-0.13
ACCCCCAT	0.0539
AACCACAA	0.34
ATGGTCAA	0.245
AACCCCGG	0.337
TTCTTCAA	0.0925
TACCCCAA	0.363
ACCAATCG	0.0293
CTGGGTAC	0.305
TAGGGTGA	0.299
ACCTTATA	0.339
AAGTACCG	0.134
ATCCCTAA	0.006
GGGTCACC	0.438
GACCCGGA	0.118
AATCCCGA	0.0192
ACAATAGG	-0.0709
GGTTGCGA	0.335
CTCGCTTA	-0.0929
CGCAACTA	0.162
ATCCAACA	0.0629

Sequence	PBM E-score
AACCCGCA	0.314
AACCTCTG	0.306
CCCTGCCA	-0.00313
TCGTTACA	-0.024
AGGTTGCA	0.299
AGTAACTC	-0.0584
TACCCGCA	0.364
CTGGTTAC	0.412
AAAGGGTG	0.247
ATAACCAA	0.437
AGAGATTA	-0.0587
CAGCATGG	-0.00544
ACTACCTA	0.161
ACCTTTCA	0.257
TGCGCACA	-0.037
AGGGTACG	0.296
GAGTGTCA	0.035
GGGGTGAC	0.337
AACCGCGT	0.227
ACGTCGTA	-0.287
AGAAACTC	-0.0693
CGGGGTCA	0.332
CGTTATCA	0.0155
ACCGGTTA	0.372
CGGTTACA	0.411

Sequence	PBM E-score
GCTTTACA	-0.0896
ATGACCGA	0.0244
AAAGGTGA	0.25
AACCTACT	0.135
ATGGTTAC	0.471
CCCCCTTA	-0.365
TATATATA	0.37
CCCCCAAA	-0.22
AGAGAGAC	-0.00859
GGCAAATA	-0.0519
AGCCTACT	-0.212
TACCTAAA	0.199
AAACTTGG	0.124
CGCAAACC	0.0968
ATGGTTCA	0.119
GTCCTTAA	0.268
GAACCGCA	0.149
CCGAGAAA	0.187
CGAGAGGA	-0.0403
